Assay results from PubChem BioAssay AID652068 (The Scripps Research Institute Molecular Screening Center, 2013).
“And” between values parts separate entries of the source, which are not always exact repeats. Equal values may be shown once. The campaign covered roughly 4,300 compounds. About 4,000 (93%) were called active. The set was probably picked from earlier hits. Only a sample is shown. Values without a mark were called inactive.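 How the source made its calls: active means inhibition above its plate's cutoff, the mean test-well inhibition plus 3 SD (cut at about 4.8% in these data); inactive means the rest.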

assay: displacement of TO-PRO-1 from CAG DNA duplex, counter-screen for rCAG RNA repeat binder project, biochemical, fluorescence, TO-PRO-1 dye, d(CAG) DNA oligo (AID 652068); details: d(CAG) DNA oligo TO-PRO-1 dye displacement, at 3 µM, hits give high values;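 further: 0% = DNA dye mix with DMSO and 100% = 100 µM mitoxantrone; hits displace the dye from DNA and so lower well fluorescence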

| Compound | inhibition |
| --- | --- |
| O=c1ccc2c(-c3ccccc3S(=O)(=O)O)c3ccc(O)c(O)c3oc-2c1O | 69.2% (active) |
| COC(=O)c1sc(-c2ccc(C(C)(C)C)cc2)cc1NC(=O)/C=C/C(=O)O | 41.3% (active) |
| O=C(N/N=C/c1cc(Cl)cc([N+](=O)[O-])c1O)C(O)(c1ccccc1)c1ccccc1 | 17.8% (active) |
| Cc1ccc2cc(/C=N/Nc3ccc(C(=O)O)cc3)c(Cl)nc2c1 | 12% (active) |
| Cc1ccc(-n2c(SCC(=O)Nc3ccc(S(=O)(=O)Nc4nccs4)cc3)nnc2-c2ccccn2)cc1 | 23.8% (active) |
| CN1CCN(S(=O)(=O)c2cccc(C(=O)Nc3sccc3C#N)c2)CC1 | 7.1% (active) |
| CCCOc1ccc(Cn2c(O)cc(=O)[nH]c2=O)cc1 | 6.06% (active) |
| CCSc1nsc(NC(=O)Nc2cccc(C(C)=O)c2)n1 | 12.6% (active) |
| O=[N+]([O-])c1cc(Cl)cc(/C=N/NC(=S)Nc2cc(S(=O)(=O)N3CCOCC3)ccc2Cl)c1O | 84.8% (active) |
| CCOC(=O)c1c(NC(=O)C2CC=CCC2C(=O)O)sc(C)c1CC (stereo not drawn) | 5.11% (active) |
| O=C(Nc1ccc(S(=O)(=O)Nc2nccs2)cc1)c1cc(-c2ccncc2)nc2ccccc12 | 29.6% (active) |
| Cc1ccc(-c2csc(C(C#N)=C(O)CN3CCN(C(=O)c4ccco4)CC3)n2)cc1 | 18.7% (active) |
| O=C(c1cccnc1)N(c1cc2sc(=O)oc2c2ccccc12)S(=O)(=O)c1ccccc1 | 20.1% (active) |
| Cc1ccc(C)c(Cn2nnc3c(=O)[nH]c(C(=O)Nc4ccc(F)cc4)nc32)c1 | 11.1% (active) |
| Cc1ccc([C@@H]2CC=C(C(=O)O)[C@H](c3cccc(Cl)c3)N2S(=O)(=O)c2ccc(C)cc2)cc1 | 41.1% (active) |
| N#Cc1c(-c2ccccc2)cc(-c2ccccc2)nc1SCC(=O)O | 13% (active) |
| NS(=O)(=O)c1ccc(NC2=CC(c3ccc(F)cc3)N(c3ccc(S(N)(=O)=O)cc3)C2=O)cc1 (stereo not drawn) | 15% (active) |
| Cc1ccc(SC(CC(=O)c2ccc(C(C)(C)C)cc2)C(=O)O)cc1 (stereo not drawn) | 12.6% (active) |
| N#Cc1ccccc1CN1C(=O)S/C(=C/c2cccn2-c2cccc(C(=O)O)c2)C1=O | 25.7% (active) |
| COc1ccccc1C1C(C#N)=C(N)Oc2c1c(-c1ccccc1)nn2-c1ccccc1 (stereo not drawn) | 12% (active) |
| Fc1cccc(Cc2c(-c3cccc(Cl)c3)nc3ccc(Br)cn23)c1 | 12.8% (active) |

| Compound | inhibition |
| --- | --- |
| Cc1cc(NS(=O)(=O)c2ccc(NC(=O)CSc3nnc(-c4ccc(C(C)(C)C)cc4)n3Cc3ccco3)cc2)nc(C)n1 | 4.42% (active) |
| O=C(CCc1ccccc1Cl)Nc1ccc(S(=O)(=O)Nc2nccs2)cc1 | 10.9% (active) |
| O=C(Nc1ccc2c(c1)CCC2)c1cccc(S(=O)(=O)Nc2ccccc2Cl)c1 | 10.7% (active) |
| C=C1c2c(Cl)ccc(O)c2C(O)=C2C(=O)[C@]3(O)C(O)=C(C(N)=O)C(=O)[C@@H](N(C)C)[C@@H]3[C@@H](O)C12 (stereo partly drawn) | 38% (active) |
| CC[C@@H](C)[C@H](NC(=O)CCc1c(C)c2cc3c4c(oc3c(C)c2oc1=O)CCCC4)C(=O)O | 14.9% (active) |
| O=C(CCCN1C(=O)/C(=C\c2ccco2)SC1=S)Nc1cccc2ccccc12 | 13.7% (active) |
| Cc1ccc(Nc2nc(-c3ccc(O)cc3O)cs2)nc1 | 13% (active) |
| COc1cccc(-c2coc3cc4oc(=O)c(CC(=O)O)c(C)c4cc23)c1 | 11.6% (active) |
| CCOc1cc(/C=C(\C#N)c2nc(-c3cccs3)c(NC(C)=O)s2)ccc1O | 16.7% (active) |
| CC(C)(C)C1C/C(=C/c2ccco2)C(=O)/C(=C/c2ccco2)C1 (stereo not drawn) | 17.1% (active) |
| Cc1cc(C)cc(OCC(=O)Nc2cc(NC(=O)COc3cc(C)cc(C)c3)cc(C(=O)O)c2)c1 | 39.1% (active) |
| COc1cccc2sc(NNC(=O)c3nc4ccccc4s3)nc12 | 42.1% (active) |
| COc1ccc(NS(=O)(=O)c2cc(C(=O)Nc3ccccc3C(=O)O)ccc2C)cc1 | 18.6% (active) |
| O=C(NNC(=S)NC(=O)c1cn(-c2ccccc2)nc1-c1ccccc1)c1ccncc1 | 15.3% (active) |
| CC(C)c1nc(SCC(=O)Nc2cccc(C(=O)O)c2)c2c3c(sc2n1)CCCC3 | 20% (active) |
| CC(C)=CCCC1(C)C=Cc2c(ccc3c2[nH]c2cc(O)c(C)cc23)O1 (stereo not drawn) | 15.3% (active) |
| CCOC(=O)c1cc2cc(-c3c(C(=O)OCC)oc4cc(O)cc(O)c4c3=O)ccc2o1 | 10.2% (active) |
| Cc1ccc(NC(=O)CSc2sc3c(O)cc(=O)[nH]c3c2C#N)cc1C | 11.8% (active) |
| CCOc1cc(C)ccc1OCc1nnc(SCC(=O)Nc2cccc(C(=O)O)c2)n1-c1ccccc1 | 11.8% (active) |
| CCN1C(=O)/C(=C2/Sc3ccccc3N2CCCS(=O)(=O)O)SC1=S | 7.23% (active) and 13.9% (active) |
| CC(=O)Nc1ccc(C(=O)Nc2nc(-c3cc(C)n(Cc4ccccc4)c3C)cs2)cc1 | 14.6% (active) |

| Compound | inhibition |
| --- | --- |
| CCN(CC)C(=O)CSC(Nc1cccc(F)c1)=C(C#N)C#N | 13.2% (active) |
| Cc1ccc(C(C)C)c(OCCSc2nc3ccccc3n2CC(=O)O)c1 | 10.7% (active) |
| CC(=O)N(c1ccc2oc(=O)sc2c1)S(=O)(=O)c1ccc(C)cc1 | 3.88% |
| CCOc1cc(C(=O)Nc2ccc(S(=O)(=O)Nc3cnc4ccccc4n3)cc2)cc(OCC)c1OCC | 26.9% (active) |
| COc1ccc(C(CNC(=O)c2cccc(S(=O)(=O)Nc3ccccc3Cl)c2)N2CCOCC2)cc1 (stereo not drawn) | 27.5% (active) |
| CCCc1ccc(OCC(=O)NNC(=S)NC(=O)c2ccco2)cc1 | 14.4% (active) |
| Nc1[nH]c(=S)nc2nc(-c3ccccc3)c(-c3ccccc3)nc12 | 13.8% (active) |
| COc1ccc(S(=O)(=O)NC(=O)C2(C)CCN2C(=O)c2ccccc2CCc2ccccc2)cc1 (stereo not drawn) | 6.35% (active) |
| Cc1ccc(Nc2nc(CSc3nnnn3-c3ccccc3)cc(=O)[nH]2)cc1 | 16.6% (active) |
| COc1cc(OC)c(S(=O)(=O)Nc2ccccc2C(=O)O)cc1S(=O)(=O)Nc1ccccc1C(=O)O | 6.92% (active) |
| CCc1nnc(NS(=O)(=O)c2ccc(N=Cc3c(C)[nH]n(-c4ccc(C)cc4)c3=O)cc2)s1 | 32.2% (active) |
| NC(c1ccccc1)c1csc(NC(=O)Nc2cccc(C(F)(F)F)c2)n1 (stereo not drawn) | 15.2% (active) |
| Cc1ccc(C(=O)Oc2coc(CSc3nnc(NC(=O)c4cccs4)s3)cc2=O)cc1C | 23.1% (active) |
| O=C(COc1ccccc1Cl)Nc1ccc(C(=O)c2ccc(C(=O)O)cc2)cc1 | 3.95% |
| CC(=O)Nc1ccc(-c2csc(NC(=O)Nc3ccccc3)n2)cc1 | 22.8% (active) |
| O=C(Nc1nc(-c2ccco2)c(-c2ccco2)s1)c1ccco1 | 16.6% (active) |
| CN(C)S(=O)(=O)c1cccc(-c2nn(-c3ccccc3)cc2/C=C2\SC(=S)N(CC(=O)O)C2=O)c1 | 55.3% (active) |
| O=S(=O)(Nc1ccc(O)c2ccccc12)c1ccc(OC(F)(F)F)cc1 | 23.5% (active) |
| COc1ccc(S(=O)(=O)/N=C2\C=C(NS(=O)(=O)c3ccccc3)C(=O)c3ccccc32)cc1 | 56.1% (active) |
| O=c1oc(-c2ccccc2NS(=O)(=O)c2ccc(Cl)cc2)nc2ccccc12 | 8.49% (active) |
| CCOc1ccc(-n2c(SCC(=O)Nc3cc(C(=O)O)ccc3Cl)nc3ccccc3c2=O)cc1 | 19.2% (active) |

| Compound | inhibition |
| --- | --- |
| N#Cc1c(-c2ccccc2)nc(SCc2ccc([N+](=O)[O-])cc2)[nH]c1=O | 17.4% (active) |
| CO/N=C(\C(=O)N[C@@H]1C(=O)N2C(C(=O)O)=C(COC(C)=O)CS[C@H]12)c1csc(N)n1 (stereo in doubt) | 17.5% (active) |
| COc1ccc(NS(=O)(=O)c2cc(NC(=O)CC(=O)c3ccc([N+](=O)[O-])cc3)ccc2C)cc1 | 19% (active) |
| CC(C(=O)Nc1ccc(O)c(C(=O)O)c1)N1C(=O)/C(=C/c2cccs2)SC1=S (stereo not drawn) | 42.3% (active) |
| COCCNC(=O)Nc1ccc2nc(-c3ccco3)c(-c3ccco3)nc2c1 | 28.6% (active) |
| Cc1cc(C)cc(Oc2c(C(F)(F)F)oc3cc(OCC(=O)O)ccc3c2=O)c1 | 4.02% |
| O=C(COC(=O)c1ccc(NS(=O)(=O)c2cccs2)cc1O)Nc1ccc(F)cc1 | 5.07% (active) |
| O=[N+]([O-])c1cc(Br)c(O)c(/C=N/Nc2nc3ccccc3s2)c1 | 83.5% (active) |
| N#Cc1c(-c2ccccc2)nc(SCc2cccc(C(F)(F)F)c2)[nH]c1=O | 50% (active) |
| COc1ccc(C(=O)/C=C/c2ccc(-c3ccccc3)cc2)cc1CSCC(=O)O | 50.7% (active) |
| N#Cc1c(NC(=O)C2CC(Cl)=CCC2C(=O)O)sc2c1CCCCC2 (stereo not drawn) | 9.19% (active) |
| CCOc1ccc(C(=O)Nc2ccc(S(=O)(=O)Nc3cc(C)on3)cc2)cc1 | 6.38% (active) |
| Cc1ccccc1S(=O)(=O)N1[C@@H](c2cccc(Cl)c2)C(C(=O)O)=CC[C@H]1c1ccc(Cl)cc1 | 53.5% (active) |
| Cc1ccc(OCCC(=O)Nc2ccc(S(=O)(=O)Nc3nccs3)cc2)cc1 | 14.7% (active) |
| O=C(Nc1nncs1)c1ccccc1NS(=O)(=O)c1cccs1 | 6.44% (active) |
| CCc1nnc(NS(=O)(=O)c2ccc(NC(=S)NC(=O)c3cccs3)cc2)s1 | 16.6% (active) |
| Cc1cc(C)c2nc(-c3cccnc3)cc(C(=O)Nc3ccc(S(=O)(=O)Nc4onc(C)c4C)cc3)c2c1 | 58.6% (active) |
| COc1ccc(-c2nc3ccc(Br)cn3c2Cc2ccc(C)cc2)cc1OC | 5.84% (active) |
| CCCCCCC(=O)Nc1nc(C)c(-c2csc(Nc3cc(Cl)ccc3OC)n2)s1 | 11.6% (active) |
| COc1ccc(S(=O)(=O)NCCc2c[nH]c3ccccc23)cc1OC | 0.56% |
